This passage reports growth results from PubChem BioAssay (NCI).

Where “and” joins values, the source holds several entries; their conditions need not be identical. Equal entries are not always repeated. This is part of a sample that, as a whole, favours compounds with a hit. Of some 83,000 tested, about 20% had one in any assay.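 Cell lines were cultured in 96-well plates, exposed to a single compound concentration, and assessed for percent growth 48 hours later.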 Some compounds were tested as several samples or in several runs, with calls that do not always agree. Calls of active or inactive are those of the source. How the source made its calls: active means growth percent below 10; inactive means the rest.

The assay deals with MDA-MB-468 breast. The assay can be described thus: NCI-60 one-dose screen, 48 h (100 = growth as untreated, 0 = no growth, -100 = all killed). As to conditions: 10 µM unless noted.
As for `CN(C)C(=S)SCN1C(=O)c2ccc([N+](=O)[O-])cc2S1(=O)=O`, the growth is 88.4% (inactive).

For the compound `Cc1cc(NC(=O)c2cccc(C(F)(F)F)c2)ccc1-n1ccc2c(NC(=O)c3ccccc3)nccc21`, the growth was 111% (inactive).

Turning to `O=C(CSc1nc2ccccc2[nH]1)NCc1ccccc1`, the growth is 101% (inactive).

With `COc1ccc(C(=O)/C=C/c2ccc(N3CCCCC3)cc2)cc1OC`, the growth was 61.8% (inactive).

`COc1ccc(/C=C/C(=O)c2ccc(NC(=O)CSc3nc4c([nH]3)c(=O)n(C)c(=O)n4C)cc2)cc1OC`: the growth is 51.8% (inactive).

With `Cc1ccc(C)c2c1sc1nc3nc4sc5ccccc5n4c(=N)c3c(=O)n12`, the growth is 88.7% (inactive).

As to `Cc1ncc(C(=O)Nc2ccc(CN3CCN(C)CC3)c(C(F)(F)F)c2)cc1C#Cc1cnc(N)c2ncccc12`, the growth was 63.1% (inactive).

In the case of `C/C(=C(/C)C1CC1CCNC1CCC(NC(=O)OC(C)(C)C)CC1)c1ccccc1` (centres undefined), the growth was 35.3% (inactive).

For `O=C(C[P+](c1ccccc1)(c1ccccc1)c1ccccc1)c1ccccc1`, the growth is 103% (inactive).

As for `CN(C)c1ccc(C2Nc3ccccc3-n3cccc32)cc1` (centres undefined), the growth was -50.4% (active).

On to `O=C(COc1ccc(-c2nc3ccccc3[nH]2)cc1)N=Nc1c(O)[nH]c2ccc(Cl)cc12`, for which the growth is 89.7% (inactive).

Regarding `O=S(=O)(NCCNc1cc(-c2cn(-c3ccccc3)nc2-c2cccc(O)c2)ccn1)c1ccc(F)cc1`, the growth is -22.4% (active).

In the case of `COc1cccc(-c2nc3sccn3c2-c2ccnc(NCCCNS(=O)(=O)c3cccc(F)c3)c2)c1`, the growth was 8.57% (active).

Consider `O=C(Cn1cc(CSc2nc3ccccc3o2)nn1)Nc1ccc([N+](=O)[O-])cc1`, for which the growth is 98.7% (inactive).

As to `CC(=O)Nc1ccc(S(=O)(=O)Nc2cccc(-c3nc(-c4ccc(NC(=O)c5cccnc5)cc4Cl)no3)c2)cc1`, the growth is 18.4% (inactive).

Take `O=C(Nc1cccc(Cl)c1)Oc1c(Br)c(Br)c(Br)c(Br)c1Br`: the growth is 94.1% (inactive).

On to `O=C(c1ccccc1)C1OC1C(=O)c1ccccc1` (centres undefined), for which the growth was 0.0075% (active).

For the compound `CCN1CCN(c2ccc(NC(=O)Nc3nc4ccc(-c5ccccc5OC)cc4s3)cc2)CC1`, the growth was -76.7% (active).

On to `CN1CCN(c2nc(-c3csc(-c4ccncc4)n3)cc3ccccc23)CC1`, for which the growth is 25.8% (inactive).

For the compound `COc1ccc2c(c1)[nH]c(=O)c1c3cc(OC)ccc3cn21`, the growth is 5.66% (active).

Take `CCN(CC)CC(C)(C)C(=O)/C=C/c1ccccc1`: the growth was -15.2% (active).

On to `CC(C)OC(=O)Nc1ccc(-c2nc(-c3cccc(OCCN4CCOCC4)c3)c(-c3ccnc(Br)c3)[nH]2)cc1`, for which the growth was -1.08% (active).

Take `O=C(/C=C/c1cccs1)Nc1ncc(Cc2ccccc2F)s1`: the growth was -13.8% (active).

Turning to `O=C(NCc1cccnc1)c1ccc([N+](=O)[O-])o1`, the growth was 69.5% (inactive).

In the case of `CC(Br)c1nc2ccccc2cc1C(N)=O` (centres undefined), the growth was 105% (inactive).

With `COC(=O)[C@H]1Cc2c([nH]c3ccccc23)[C@H](c2ccc3c(c2)OCO3)N1`, the growth is 102% (inactive).

With `COc1cccc(C(=O)OCC(O)C(=O)NC23CC4CC(CC(C4)C2)C3)c1` (centres undefined), the growth is 88% (inactive).

With `Cc1csc(NC(c2ccc(Br)cc2)c2c(C)nc3ccccn23)n1` (centres undefined), the growth was 93.5% (inactive).

On to `CC1=C(/C=C/C(C)=C/C=C/C(C)=C/C=N/NC(=S)NC(=S)N/N=C/C=C(C)/C=C/C=C(C)/C=C/C2=C(C)CCCC2(C)C)C(C)(C)CCC1`, for which the growth is 10.1% (inactive) and -26.7% (active).

Regarding `Cc1cc(C)c2nc3nc(C)cc(C)c3c(N)c2c1`, the growth is 48.4% (inactive).

As to `CCCCCCC/C=C/[C@H]1O[C@]23C(=O)C[C@@]4(C[C@@H](OC5OC(CO)C(O)C(O)C5O)C[C@@H]4[C@H]2C=C1C)OC3=O` (some centres undefined), the growth was 25.7% (inactive).

Turning to `CC(C)Cc1ccc(C(C)C(=O)NCc2ccc(Cn3c(=O)sn(CCCI)c3=O)cc2)cc1` (centres undefined), the growth was 64.3% (inactive) and -91.8% (active).

`CCc1cc(OC(=O)N2CCN(CCC(C)(COC(C)(C)C)COC(C)(C)C)CC2)ccc1Nc1cc(-c2ccc(-n3cccn3)cc2)[nH]n1`: the growth is 82.4% (inactive).

Regarding `Clc1ccc(Nc2nnc(CNc3ccccc3)c3ccccc23)cc1`, the growth was -16.4% (active).

With `O=S(=O)(O)c1ccc(Cl)c(Cl)c1`, the growth was 115% (inactive).

In the case of `COc1cc2nc(-c3ccc(Cl)cc3)cc(OCCCN3CCC(O)CC3)c2cc1OC`, the growth was 52.9% (inactive).

With `COc1cc2c(cc1OC)-c1ccc3cc4c(cc3c1N(CCN1CCCC1)C2)OCO4`, the growth is -5.22% (active).

Turning to `CCCCC(CCCCCC(CCCC)NCc1ccc2c(c1)OCO2)NCc1ccc2c(c1)OCO2` (centres undefined), the growth was -90.7% (active).

Consider `Cc1c(Br)cccc1NC(=O)c1sc2nc3c(cc2c1N)CN(Cc1ccccc1)CC3`, for which the growth is 16.8% (inactive).
